# Measurements reported in PubChem BioAssay AID1224854 (National Center for Advancing Translational Sciences (NCATS), 2016).
# Inconclusive results are not listed. A number with no mark means an inactive call. Active and inactive are the calls of the source. Calls follow the shape of the dose curve; as a rule, active = well fitted activation curve with a large enough effect; inconclusive = small, poorly fitted or top-dose-only effect; inactive = flat fitted curve, though single readings scatter.
# Experiment: Cell viability assay for measurement of the protective activity of small molecules against cell death caused by Zika virus infection in human astrocytoma cells
# Conditions: SNB-19 Zika virus cytoprotection, ATP luminescence, 72 h; series mostly up to 46.1 µM; protection from virus-induced cell death: at the top concentration
# Excerpt: National Center for Advancing Translational Sciences [NCATS] Johns Hopkins University School of Medicine Florida State University Assay Overview: Zika virus infection causes cell death in certain cell types including human neural progenitor cells (hNPCs), astrocytes, and astrocytoma cell line (SNB-19). This cell viability assay measures the ATP content (level) in human astrocytoma cells (SNB-19) using a luminescence readout that is proportional to viable cell numbers. Decrease in the luminescence signal after Zika virus infection indicates the cell death caused by Zika virus. Small molecule inhibitors […] the decreased luminescence signal after Zika virus infection, indicating the protective effect of that small molecule on the cell death caused by Zika virus infection. This observed protective effect of small molecules against Zika virus induced cell death may result from inhibition of virus replication or cellular response to the virus infection.
# Assay Protocol Summary: The medium for SNB-19 cells is composed of RPMI 1640 (ATCC, Cat.# 30-2001), 10% fetal bovine serum (FBS) (GE healthcare Life Sciences, Cat.# SH30071.03), and 1% Pen/Strep (Gibco, Cat.# 15140-122). The ATP content assay kit (PerkinElmer, Cat.# 6016731) was used to determine cell viability. The reagent was reconstituted and prepared as described by the manufacturer. Cells were seeded in 384- or 1536-well assay plates and cultured at 37 C with 5% CO2 for 16 to 20 hours. The typical cell seeding density in the 1536-well plate assay is 250 cells/well in 3ul medium for SNB-19 cells in tissue culture treated plates. Compounds were added to cells and incubated for one hour before addition of ZIKV solution to cells (2 FFU/cell). After incubation at 37 C with 5% CO2 for 72 hours, the reagent mixture of the ATP content assay kit was added to each well, followed by incubation at room temperature for 10 minutes. The luminescence intensity of the assay plates was measured using a ViewLux plate reader (PerkinElmer). […] The percentage inhibitions of the decreased cell viability by small molecule inhibitors were then calculated.
Structure (SMILES),protection from virus-induced cell death,Potency
CCCCCCCCCCCC(=O)[O][Sn]([CH2]CCC)([CH2]CCC)[O]C(=O)CCCCCCCCCCC,-1.87%,–
CCCCCCOc1ccccc1C(N)=O,0.0427%,–
COc1cc(NC(C)CCCN)c2ncccc2c1 (stereo not given),–,17.3 µM (active)
Oc1cc(O)cc(/C=C/c2ccc(O)c(O)c2)c1,-15.2%,–
CN1CCN(c2cc3c(nn2)Oc2ccccc2N3C)CC1,-0.644% [at 23.8 µM],–
Cc1ccc(C(=O)c2ccc(CC(=O)O)n2C)cc1,15.6%,–
COc1cccc(-c2ccc(NC(=O)C3=C(C(=O)O)CCC3)c(F)c2)c1,-9.15%,–
O=C(O)c1ccccc1Nc1cccc(C(F)(F)F)c1,-13.1%,–
COCCn1c2c([n+](Cc3cnccn3)c1C)C(=O)c1ccccc1C2=O,-22.2%,–
Oc1ccc(/C=C/c2cc(O)cc(O)c2)cc1,-18.6%,–
Nc1c(S(=O)(=O)O)cc(Nc2ccc(Nc3nc(Cl)nc(Nc4ccc(S(=O)(=O)O)cc4)n3)c(S(=O)(=O)O)c2)c2c1C(=O)c1ccccc1C2=O,-1.96%,–
CCOC1OC(=O)C[C@H]1NC(=O)[C@@H]1CCCN1C(=O)[C@@H](NC(=O)c1ccc(N)c(Cl)c1)C(C)(C)C (stereo not given in full),0.201%,–
O=C(Oc1ccccc1)c1cccc(C(=O)Oc2ccccc2)c1,3.11% [at 96.3 µM],–
O=c1oc2cc(O)ccc2s1,-5.06%,–
COc1ccc(-c2coc3cc(O)ccc3c2=O)cc1,-7.12%,–
Cc1ccc2c(n1)Oc1ccc(C(C)C(=O)OCC(=O)N(C)C)cc1C2 (stereo not given),-4.14%,–
Cc1nc(N)sc1-c1ccnc(Nc2ccc(N3CCOCC3)cc2)n1,22%,–
O=C(OCc1ccccc1)c1ccc(O)cc1,10.1%,–
Cc1oncc1C(=O)Nc1ccc(C(F)(F)F)cc1,-6.36%,–
O=C(CS)Nc1ccccc1,-2.47%,–

Structure (SMILES),protection from virus-induced cell death,Potency
Nc1ccc2c(c1)CN1C(=O)c3ccccc3C1=N2,-13.3% [at 23.8 µM],–
C[C@@H]1CCN(C(=O)CC#N)C[C@H]1N(C)c1ncnc2[nH]ccc12,-10.5%,–
COc1ccc(NC(=O)/C=C/c2ccc(Cl)cc2)cc1,6.63%,–
CO[C@H]1C(=O)[C@]2(C)[C@@H](OC)C[C@H]3OC[C@@]3(OC(C)=O)[C@H]2[C@H](OC(=O)c2ccccc2)[C@]2(O)C[C@H](OC(=O)[C@H](O)[C@@H](NC(=O)OC(C)(C)C)c3ccccc3)C(C)=C1C2(C)C,-12.5%,–
C[C@H](NC(=O)C(=O)Nc1ccccc1C(C)(C)C)C(=O)N[C@@H](CC(=O)O)C(=O)COc1c(F)c(F)cc(F)c1F,–,0.489 µM (active)
Cc1c(C(=O)O)c(O)cc2c1C(=O)c1c(O)c([C@@H]3O[C@H](CO)[C@@H](O)[C@H](O)[C@H]3O)c(O)c(O)c1C2=O,-5.16%,–
C/C(=N\O)c1ccc(OCC(=O)N2CCCCC2)cc1,-12.8%,–
Cc1c(NC(=O)c2ccc(C(C)(C)C)cc2)cccc1-c1cn(C)c(=O)c(Nc2ccc(C(=O)N3CCOCC3)cc2)n1,–,21.8 µM (active)
O=C1c2ccccc2C(=O)c2c(NCCc3ccc(O)cc3)ccc(NCCc3ccc(O)cc3)c21,–,19.5 µM (active)
CCN(CC)c1ccc(C(=C2C=CC(=[N+](CC)CC)C=C2)c2cc(S(=O)(=O)O)ccc2S(=O)(=O)[O-])cc1,-9.19%,–
CC(C(=O)O)c1ccc(C(=O)c2ccccc2)s1 (stereo not given),-3.16%,–
CCC(C(=O)O)c1ccc(N2Cc3ccccc3C2=O)cc1 (stereo not given),-4.15%,–
C=C1C(=O)[C@@]23C(CC[C@@H]1[C@H]2O)[C@@]12CO[C@]3(O)[C@@H](O)[C@@H]1C(C)(C)CC[C@@H]2O (stereo not given in full),-16.5%,–
CCCSc1ccc2nc(NC(=O)OC)[nH]c2c1,1.59%,–
NC(N)=NN=C(/C=C/c1ccc([N+](=O)[O-])o1)/C=C/c1ccc([N+](=O)[O-])o1,-21.8%,–
Clc1ccccc1-c1nc(-c2ccncc2)no1,-3.86%,–
CN(C)c1ccc2cc(C(=O)N[C@@H](CCCN=C(N)CCl)C(=O)NCc3ccccc3)ccc2c1,–,4.35 µM (active)
CC1(C)Cc2c(sc(NC(=S)NC(=O)c3ccccc3)c2C(=O)O)CO1,10.2%,–
Nc1ncnc2c1ncn2[C@@H]1O[C@@H](CO)[C@H](O)[C@H]1O,1.36% [at 23.8 µM],–
O=C1C[C@@H](c2ccc(O)cc2)Oc2cc(O)cc(O)c21,-7.24%,–
